Inconclusive results are not listed. A call without a number means that no potency is given here. A number with no mark means an inactive call. Activity calls are given as the source filed them. Calls follow the shape of the dose curve; as a rule, active = well fitted cell-killing curve with a large enough effect in the repeat runs; inconclusive = weak or mixed curves, or effect the other way; inactive = flat fitted curve, though single readings scatter.
Assays:
[1] = cAMP Responsive Elements (CRE) small molecule antagonists, cell-based qHTS assay: qHTS cell viability counter screen (AID 2060913); also: nearly all actives have a fitted effect of over 40% in size
Procedure, shortened: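 Cytotoxicity counter screen multiplexed with the CRE-bla antagonist read: HEK293T cells in DMEM with dialyzed FBS and 25 mM HEPES were treated 3 hrs under 0.25 uM final NKH477, then viability measured by CellTiter-Glo luminescence.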

[2] = cAMP Responsive Elements (CRE) small molecule agonists, cell-based qHTS assay: qHTS cell viability counter screen (AID 2060914); also: nearly all actives have a fitted effect of over 50% in size
Procedure, shortened: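 Luminescence read-out (CellTiter-Glo, 30 min RT) of ATP-based viability in CRE-bla HEK 293T cells, run in the same wells as the β-lactamase reporter assay after 3 h compound treatment at 37 °C.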

SMILES | Potency [1] | Potency [2] | viability change, negative = cytotoxic [1] | activity change, negative = cytotoxicity [2]
O=[N+]([O-])c1ccc(/C=C/c2ccc([N+](=O)[O-])cc2S(=O)(=O)O)c(S(=O)(=O)O)c1 | inactive | inactive |  | 
CCOC(=O)N1CCC(n2c(=O)[nH]c3cc(Cl)ccc32)CC1 | inactive | inactive |  | 
Clc1ccc(Nc2nnc(Cc3ccncc3)c3ccccc23)cc1 | inactive | inactive |  | 
Nc1ccc(F)cc1 | inactive | inactive |  | 
CC(C)=CCCC(C)CCO (configuration not stated) | inactive | inactive |  | 
COCCO | inactive | inactive |  | 
OCCCO | inactive | inactive |  | 
COc1cc2c3cc1Oc1cc(ccc1O)C[C@@H]1c4c(cc(OC)c(O)c4Oc4ccc(cc4)C[C@@H]3N(C)CC2)CC[N+]1(C)C | inactive | inactive |  | 
CC1(COc2ccc(CC3SC(=O)NC3=O)cc2)CCCCC1 (configuration not stated) | inactive | inactive |  | 
CCOC(=O)C1=NN(c2ccccc2)C(=O)C1 | inactive | inactive |  | 
O=S(O)CO | inactive | inactive |  | 
CCCC1O[C@@H]2C[C@H]3[C@@H]4CCC5=CC(=O)C=C[C@]5(C)[C@H]4[C@@H](O)C[C@]3(C)[C@]2(C(=O)CO)O1 (some centres not stated) | inactive | inactive |  | 
CCCC1CCOC(C)S1 (configuration not stated) | inactive | inactive |  | 
CC(=O)OCC(=O)[C@@]1(O)CC[C@H]2[C@@H]3CCC4=CC(=O)C=C[C@]4(C)[C@@]3(F)[C@@H](O)C[C@@]21C | inactive | inactive |  | 
O=C(OCC(O)CO)c1ccccc1Nc1ccnc2c(C(F)(F)F)cccc12 (configuration not stated) | inactive | inactive |  | 
Clc1ccc(Sc2cc(Cl)c(Cl)cc2Cl)cc1 | inactive | inactive |  | 
CCCCc1ccc2nc(NC(=O)OC)[nH]c2c1 | inactive | inactive |  | 
CCS(=O)(=O)CCn1c([N+](=O)[O-])cnc1C | inactive | inactive |  | 
C(=C\c1ccccc1)/CN1CCN(C(c2ccccc2)c2ccccc2)CC1 | inactive | inactive |  | 

SMILES | Potency [1] | Potency [2] | viability change, negative = cytotoxic [1] | activity change, negative = cytotoxicity [2]
CC(C)CC(C)CC(O)CC(C)C (configuration not stated) | inactive | inactive |  | 
COCC(C)OC(C)=O (configuration not stated) | inactive | inactive |  | 
OC1OC[C@@H](O)[C@H](O)[C@H]1O (some centres not stated) | inactive | inactive |  | 
Oc1ccccc1Cc1ccccc1O | inactive | inactive |  | 
CC(C)Cc1nccs1 | inactive | inactive |  | 
CC(=O)NS(=O)(=O)c1ccc(N)cc1 | inactive | inactive |  | 
CC(=O)OCC(=O)[C@@]1(O)[C@H](OC(C)=O)C[C@H]2[C@@H]3CCC4=CC(=O)C=C[C@]4(C)[C@@]3(F)[C@@H](O)C[C@@]21C | inactive | inactive |  | 
CCCCCCCCCCCCO | inactive | inactive |  | 
CNCC[C@H](Oc1cccc2ccccc12)c1cccs1 | inactive | inactive |  | 
CC(=O)NO | inactive | inactive |  | 
C=C(C)C(=O)Nc1ccc(Cl)c(Cl)c1 | inactive | inactive |  | 
NC(=O)c1ccncc1 | inactive | inactive |  | 
C=CC(=O)OCCCl | inactive | inactive |  | 
CC(CC(C#N)(c1ccccc1)C(C)C)N(C)C (configuration not stated) | inactive | inactive |  | 
CC(C)C/C=C(\C=O)c1ccccc1 | inactive | inactive |  | 
Cc1ccc(S(=O)(=O)N=C=O)cc1 | inactive | inactive |  | 
O=C(O)C(=O)Cc1ccccc1 | inactive | inactive |  | 
CN1C[C@H](C(=O)N[C@]2(C)O[C@@]3(O)[C@@H]4CCCN4C(=O)[C@H](Cc4ccccc4)N3C2=O)C[C@@H]2c3cccc4[nH]cc(c34)C[C@H]21 | inactive | inactive |  | 
O=C(O)CCC(=O)OC[C@@H](NC(=O)C(Cl)Cl)[C@H](O)c1ccc([N+](=O)[O-])cc1 | inactive | inactive |  | 

SMILES | Potency [1] | Potency [2] | viability change, negative = cytotoxic [1] | activity change, negative = cytotoxicity [2]
COc1ccccc1OCC(O)CO (configuration not stated) | inactive | inactive |  | 
CC(C)COC(=O)COc1ccc(Cl)cc1Cl | inactive | inactive |  | 
CCCCCCCCC(=O)Cl | inactive | inactive |  | 
CCOC(=O)c1ccc(N(C)C)cc1 | inactive | inactive |  | 
CCC(C)C=O (configuration not stated) | inactive | inactive |  | 
O=C1NCCN1CCO | inactive | inactive |  | 
CCCCCCCCCCCC(=O)N(C)CC(=O)O |  |  | 1.91% [at 8.39 µM] | 0.181% [at 8.39 µM]
Cc1c(N(C)C)c(=O)n(-c2ccccc2)n1C | inactive | inactive |  | 
CC(C)(C)NCC(O)COc1ccc(NC(=O)NC2CCCCC2)cc1 (configuration not stated) | inactive | inactive |  | 
CCC1(c2cnc[nH]2)Cc2ccccc2C1 | inactive | inactive |  | 
CN1CCC(=C2c3ccccc3CC(=O)c3sccc32)CC1 | inactive | inactive |  | 
CC(=O)Oc1ccc2c(c1)CC[C@@H]1[C@@H]2CC[C@]2(C)[C@@H](O)CC[C@@H]12 | inactive | inactive |  | 
COc1cccc(O)c1O | inactive | inactive |  | 
O=C1OC(O)C(C(Cl)Cl)=C1Cl (configuration not stated) | inactive | inactive |  | 
C[C@@H]1C[C@H]2[C@@H]3CCC4=CC(=O)C=C[C@]4(C)[C@@]3(F)[C@@H](O)C[C@]2(C)[C@@]1(O)C(=O)COC(=O)c1ccncc1 | inactive | inactive |  | 
CN(C)c1cccc(O)c1 | inactive | inactive |  | 
CN(C)C=O | inactive | inactive |  | 
CCCC(C)C=O (configuration not stated) | inactive | inactive |  | 
